Screening data deposited in PubChem by The Scripps Research Institute Molecular Screening Center.
bovine MsrA act: activates bovine MsrA enzyme | purified bovine MsrA, absorbance read-out | 360,000 tested, 0.3% active | activation, % at 10.6 µM | AID 602163; in the data active means activation above about 7.5%;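 further: 0% = vehicle and 100% = reference activator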
rCAG RNA binder: r(CAG) repeat RNA binding. 370,000 tested, 1.3% active. inhibition, % at 3 µM. TO-PRO-1 dye displacement fluorescence;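 active means inhibition above the plate cutoff, the mean of all test compounds on that plate plus 3 SD, cut at about 35% in these data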;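 further: 0% = DMSO alone and 100% = 100 µM mitoxantrone as full dye displacement; higher means more dye released from RNA so lower well fluorescence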
sPLA2-III inh: Inhibits HGIII-sPLA2 liposome hydrolysis, primary screen; Q9NZ20; QFRET BODIPY PC-A2 liposome hydrolysis, fluorescence; inhibition, % at 12.2 µM; 370,000 tested, 0.56% active; AID 743126;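 active means inhibition above mean plus 3 SD of compounds lying within the high and low control bounds, cut at about 19% in these data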;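 further: 0% = median of test compound wells and 100% = no enzyme DMSO wells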
Target sequence (Q9NZ20 whole entry, looked up): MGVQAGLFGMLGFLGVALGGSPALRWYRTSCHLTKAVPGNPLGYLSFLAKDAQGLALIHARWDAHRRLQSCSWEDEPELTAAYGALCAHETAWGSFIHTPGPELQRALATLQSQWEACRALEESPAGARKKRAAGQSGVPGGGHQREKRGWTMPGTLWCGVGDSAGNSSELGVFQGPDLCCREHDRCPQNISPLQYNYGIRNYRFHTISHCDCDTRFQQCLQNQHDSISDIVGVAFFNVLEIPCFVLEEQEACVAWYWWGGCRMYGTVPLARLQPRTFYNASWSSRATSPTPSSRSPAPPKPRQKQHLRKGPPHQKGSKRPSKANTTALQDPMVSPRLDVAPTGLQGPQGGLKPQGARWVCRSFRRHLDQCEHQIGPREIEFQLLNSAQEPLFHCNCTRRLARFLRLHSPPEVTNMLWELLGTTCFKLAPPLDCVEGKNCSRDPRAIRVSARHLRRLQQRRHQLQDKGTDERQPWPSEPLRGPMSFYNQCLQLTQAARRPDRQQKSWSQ
MsrA inh: inhibits bovine methionine sulfoxide reductase A; inhibition, % at 15.5 µM; purified bovine MsrA, absorbance read-out; 360,000 tested, 0.75% active;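 further: 0% = vehicle wells with enzyme and 100% = reference inhibitor wells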
MsrA inh confirm: bovine MsrA inhibition, confirmed. shares compounds with MsrA inh. purified bovine MsrA, absorbance read-out. inhibition, % at 15.5 µM. 2,300 tested, 41% active;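 further: coupled to thioredoxin reductase with NADPH and selenocystamine and DMSO as substrate; 0% = vehicle only and 100% = full effect of reference inhibitor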
Numbers without * were called inactive; / = no result shown. This is a sample that favours compounds with a hit; in the whole collection about 2.8% have one here. Unless noted, no stated cut-off is given here; in the data, active means inhibition above about 4.5%; inactive means the rest.

SMILES	bovine MsrA act	rCAG RNA binder	sPLA2-III inh	MsrA inh	MsrA inh confirm
O=c1oc2ccccc2cc1-c1cn2cccnc2n1	0.9	2.9	5.1	5.8*	5.0*
Cc1ccc(/C=N\NC(=O)/C(=C\Nc2nccc(C)n2)NC(=O)c2ccccc2)cc1	-3.0	3.8	-0.5	5.9*	6.0*
CC1(C(=O)NS(=O)(=O)c2ccccc2)CCN1C(=O)C1(c2ccc(Cl)cc2)CC1 (configuration not stated)	-3.0	15.5	3.7	0.8	/
CC1CCN(c2nc3ccc(C(=O)NCCCN4CCCCC4C)cc3s2)CC1 (configuration not stated)	-1.4	6.7	6.1	0.3	/
CC(C)NC(=O)c1sc(=S)n2c1[nH]c(=O)c1ccc(C(=O)NCCc3ccc(Cl)cc3)cc12	-7.4	4.2	0.5	0.8	/
COc1cccc(OC)c1C(=O)Nc1ccc(S(=O)(=O)Nc2cc(C)nc(C)n2)cc1	-0.6	5.1	2.6	-0.1	/
CN(C)/N=C/c1ccc([N+](=O)[O-])cc1[N+](=O)[O-]	-1.0	1.0	2.1	7.7*	2.7
O=C(N/N=C/c1ccc(O)c(O)c1)N/N=C/c1ccc(O)c(O)c1	-10.1	5.9	-10.8	5.7*	2.9
CN(C)C(=O)COc1ccc2cc(-c3ccccc3)c(=O)oc2c1	-2.9	1.8	3.7	4.7*	3.2
COc1cc2oc(-c3ccc(O)cc3)cc(=O)c2c(OC)c1O	-5.0	4.3	-1.8	7.1*	3.3
CCC(Sc1nc(-c2ccccc2)cc(=O)[nH]1)C(=O)O (configuration not stated)	-3.8	2.3	-1.9	2.4	/
CC(C)C(=O)N1CCN(c2ccc([N+](=O)[O-])c(NC(C)c3ccccc3)c2)CC1 (configuration not stated)	-2.6	-1.2	11.5	11.8*	7.2*
Cc1ccccc1-n1c(C)cc(/C=N/Nc2ccc([N+](=O)[O-])cn2)c1C	-1.8	5.9	2.4	2.8	/
Cn1cnc([N+](=O)[O-])c1S(=O)(=O)Nc1ccccc1	-2.5	1.6	4.9	15.6*	8.1*
Cc1ccc(/C=N/NC(=O)c2ccco2)s1	-6.0	3.3	-0.5	5.6*	4.9*
COc1cc(/C=C/C(=O)Nc2ccncc2)cc(OC)c1OC	-3.0	0.2	6.7	4.7*	2.7
Cc1c(OCc2nn[nH]n2)ccc2c(-c3ccccc3)cc(=O)oc12	-2.4	23.7	-19.8	2.2	/
CCCCn1c(-c2csc(C(C)C)c2)n[nH]c1=S	-4.4	0.8	2.7	0.9	/
Cc1cc(C(=O)OCC(=O)NC2CCCCC2C)c2ccccc2n1 (configuration not stated)	-1.6	-0.1	4.2	0.7	/
Cn1cnc([N+](=O)[O-])c1S(=O)(=O)Oc1ccccc1	-2.7	0.2	3.7	16.9*	12.0*
COc1cc2c(cc1OC)C(=O)C(c1ccc3c(c1)OCO3)CC2 (configuration not stated)	-0.7	-1.5	-2.4	0.8	/
Cc1cc(C)c[n+](-c2[nH]c(=O)sc2/C=N/N=C(\[O-])c2cccnc2)c1	-10.1	-2.2	2.4	5.6*	4.5
Cc1nn(C)c(C)c1NC(=O)CCSc1nc(-c2ccco2)cc(C(F)(F)F)n1	-0.3	2.6	4.3	-0.1	/
CCOC(=O)c1c(NC(=O)C(=O)N/N=C/c2ccc(O)c(OC)c2)sc2c1CCCCC2	-1.0	18.9	2.6	5.0*	2.9
COc1ccc(N=C2NC(=O)/C(=C/c3ccco3)S2)cc1	-3.6	31.4	-25.9	1.6	/
SMILES	bovine MsrA act	rCAG RNA binder	sPLA2-III inh	MsrA inh	MsrA inh confirm
NS(=O)(=O)c1ccc(-c2ccc(/C=C3\NC(=S)NC3=O)o2)cc1	-2.7	21.0	-2.1	1.6	/
Cc1ccc2nc(-c3cccc(Br)c3)cc(C(=O)NC3CC3)c2c1	-0.2	2.8	1.0	-0.5	/
COc1ccc2oc(C)c(C(=O)c3ccccc3)c2c1	-1.8	-2.1	-7.3	-1.2	/
COc1ccccc1CNC(=O)COC(=O)Cc1ccsc1	2.0	2.0	10.2	0.2	/
C(=N\n1cnnc1)/c1cccs1	-2.5	1.1	6.3	-0.1	/
Cc1c(OCC(=O)N(C)C)ccc2c(-c3ccccc3)cc(=O)oc12	-5.7	-4.2	1.1	17.9*	16.4*
CS(=O)(=O)NNC(=O)Cn1nnc(-c2cc(C(F)(F)F)cc(C(F)(F)F)c2)n1	3.8	4.9	-27.2	-1.3	/
CC1(C)CC(C(CC(=O)Nc2nccs2)c2ccccc2)CCO1 (configuration not stated)	-5.8	-1.2	4.1	1.6	/
O=C(c1ccc(O)cc1)c1ccc(O)cc1O	-4.2	0.9	-3.1	2.6	/
Cc1ccccc1Nc1ncnc2[nH]ncc12	-1.4	-0.8	-4.4	14.2*	11.6*
COc1ccc(S(=O)(=O)/N=C2\C=C(Nc3ccc(O)cc3)C(=O)c3ccccc32)cc1	6.2	22.5	-38.9	34.8*	33.5*
C/C=C/c1ccc(OCCOCCOc2cccc3cccnc23)c(OC)c1	-2.1	-0.8	-20.6	-0.2	/
COc1ccccc1NC(=O)Cn1nc(-c2ccc3c(c2)OCCO3)ccc1=O	-5.5	3.4	-6.7	-1.8	/
Cc1nc2c(=O)n(C)c(=O)n(C)c2nc1Cl	0.8	-0.9	10.4	4.7*	2.0
COc1ccc(C2CC(=O)C3=C(C2)Nc2ccccc2N(C(=O)CCC(=O)O)C3c2ccc(F)cc2)cc1 (configuration not stated)	-2.1	17.5	6.2	5.0*	4.4
O=C(N/C(=C/c1ccc(Cl)cc1)c1nc2ccccc2[nH]1)c1ccco1	-7.3	0.9	-7.4	4.0	/
O=C(CC1N=C2c3ccccc3N=C(SCc3ccc(Cl)cc3)N2C1=O)NCc1ccco1 (configuration not stated)	-7.7	/	/	/	/
N/C(=N\N=C\c1cccc(O)c1)c1nonc1N	-2.4	-0.9	4.6	6.0*	3.5
Cc1cc(C)cc(OC(C)C(=O)NCCCn2ccnc2)c1 (configuration not stated)	-0.8	-5.2	-0.5	-0.9	/
COc1cc(C(=O)NN=Cc2ccc(N(C)C)cc2)cc(OC)c1OC	-5.0	4.6	4.2	5.1*	5.1*
N#C/C(=C\c1ccc(O)c([N+](=O)[O-])c1)C(=O)NCc1ccccc1	-4.3	10.6	0.1	5.5*	2.4
Cn1nnc2sc3c(c2c1=O)CCCC3	-0.9	-0.5	11.3	5.0*	5.8*
Cc1ccc(S(=O)(=O)NC(=O)C2(C)CCN2C(=O)Cc2cccs2)cc1 (configuration not stated)	-1.5	3.1	15.8	0.8	/
COc1ccc(/C([O-])=C(/C(=S)Nc2ccc(C)c(C)c2)n2c[n+](C)c3ccccc32)cc1OC	-6.0	3.7	8.8	4.8*	2.4
CCCc1cc(=O)[nH]c(SCC(=O)Nc2ccc(Br)cc2)n1	-2.7	3.5	-1.4	-0.3	/
Cn1c(SCc2ccccc2)nc2ccsc2c1=O	-3.2	-1.0	-0.9	0.7	/
CCOC(=O)c1sc(N)c(C(=O)Nc2ccccc2)c1C	-4.2	-2.0	5.4	4.8*	1.8
O=C(NCCN1CCCCC1)c1ccc(=O)oc1	-4.3	0.8	6.8	5.1*	2.8
